The source of these data is PubChem BioAssay (EPA / NIEHS).

The term AC50 denotes the concentration at which the activity in the assay is half-maximal.

In assay [1] the target is Estrogen receptor (Homo sapiens) (UniProt P03372). In words: OT_ER_ERaERa_1440: Odyssey Thera (OT) 24-hour HEK293T Protein-Complementation Assay for Estrogen Receptor-alpha/-alpha Homodimer (AID 2283349).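 Further: hits raise fluorescence above DMSO for agonists and antagonists alike.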 The procedure, abridged: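 Readout is the rise in mean fluorescence from reporter fragment complementation when ERα LBD (aa 310-547) units dimerize in HEK293T cells. Measured 24 h after dosing and analysed as increase over DMSO control.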

Assay [2] concerns the target T1, Estrogen receptor (Homo sapiens) + Estrogen receptor beta (Homo sapiens) (UniProt P03372+Q92731). The assay can be described thus: OT_ER_ERaERb_1440: Odyssey Thera (OT) 24-hour HEK293T Protein-Complementation Assay for Estrogen Receptor-alpha/-beta Homodimer (AID 2283356).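 Further: heteromer of ER alpha and ER beta binding domains; hits raise reporter fluorescence and both agonists and antagonists give an increase.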 The procedure, abridged:
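HEK293T stably expressing a PCA of ER alpha LBD (aa 310-547) and ER beta LBD (aa 263-489). After 24 h compound exposure, mean fluorescence intensity in nucleus (agonists) or nucleus and cytoplasm (antagonists) measured by laser scanning cytometry versus vehicle.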

In assay [3] the target is Estrogen receptor beta (Homo sapiens) (UniProt Q92731). The assay can be described thus: OT_ER_ERbERb_0480: Odyssey Thera (OT) 8-hour HEK293T Protein-Complementation Assay for Estrogen Receptor-beta/-beta Homodimer (AID 2283357).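 Further: active means signal gain over DMSO baseline.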 The procedure, abridged: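 Readout: increase in mean fluorescence intensity (nucleus for agonists; nucleus plus cytoplasm for antagonists) relative to DMSO, from a reporter-fragment complementation of human ER-beta LBD homodimer in HEK293T cells dosed 8 hours.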

Assay [4] concerns the target Retinoic acid receptor alpha (Homo sapiens) (UniProt P10276). The assay can be described thus: NVS_NR_hRAR_Antagonist: NovaScreen (NVS) Nuclear Receptor Binding Assay for human Retinoic Acid Alpha Receptor Antagonism (RAR) (AID 2283358). The method, boiled down:
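Cell-free TR-FRET binding assay on extracted receptor protein, run in antagonist mode; signal read 2 hours after chemical dosing. Loss of signal was fitted relative to DMSO baseline. Screened at 25 uM in duplicate, actives followed up in concentration series.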

For assay [5], the target named is Bile acid receptor (Homo sapiens) (UniProt Q96RI1). The assay can be described thus: NVS_NR_hFXR_Antagonist: NovaScreen (NVS) Nuclear Receptor Binding Assay for human Farnesoid X Receptor Antagonism (FXR) (AID 2283350). The method, boiled down:
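Cell-free TR-FRET ligand-binding read-out on human FXR (NR1H4) in antagonist mode, measured 1 h after dosing. Primary screen in duplicate at 25 uM, actives retested in concentration series; signal loss scored versus DMSO.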

Assay [6] has as its target T1, Estrogen receptor (Homo sapiens) + Estrogen receptor beta (Homo sapiens). In words: OT_ER_ERaERb_0480: Odyssey Thera (OT) 8-hour HEK293T Protein-Complementation Assay for Estrogen Receptor-alpha/-beta Heterodimer (AID 2283352). The procedure, abridged:
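HEK293T protein-fragment complementation assay of ER-alpha/ER-beta LBD heterodimerisation, read 8 h after dosing. Mean nuclear/cytoplasmic fluorescence intensity measured by laser scanning cytometry; gain of signal fitted relative to DMSO.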

Assay [7] concerns the target Androgen Receptor/SRC-1 Co-activator, AR (gene 367) (UniProt P10275). The assay can be described thus: OT_AR_ARSRC1_0960: Odyssey Thera (OT) 16-hour HEK293T Protein-Complementation Assay for Androgen Receptor/SRC-1 Co-activator (AID 2283353).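 Further: actives raise the signal above DMSO so potency reflects increased AR and SRC-1 complex.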 The method, boiled down: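 Interaction of AR with SRC-1 was followed by YFP fragment complementation in HEK293T cells after 16 h of dosing. Gain of nuclear-over-cytoplasmic 488 nm fluorescence against DMSO controls defined activity.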

The target in assay [8] is human Thyroid Receptor Alpha (TRa), THRA (gene 7067) (UniProt P10827). In words: NVS_NR_hTRa_Antagonist: NovaScreen (NVS) Nuclear Receptor Binding Assay for human Thyroid Receptor Alpha Antagonism (TRa) (AID 2283362).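 Further: activity is loss of signal relative to DMSO baseline.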 The method, boiled down: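 Cell-free AlphaLISA chemiluminescent binding read 1 h after dosing, antagonist mode; signal loss versus DMSO baseline. Primary screen in duplicate at 25 uM, then concentration series for actives.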

Assay [9] concerns the target Estrogen receptor (Homo sapiens) (UniProt P03372). In words: OT_ER_ERaERa_0480: Odyssey Thera (OT) 8-hour HEK293T Protein-Complementation Assay for Estrogen Receptor-alpha/-alpha Homodimer (AID 2283351).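 Further: rise in fluorescence from reassembled reporter fragments on ERα LBD homodimer in nucleus or whole cell.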 The method, boiled down: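 Binding reporter in which dimerisation of ERα LBD (aa 310-547) fusions reconstitutes a fluorescent reporter in HEK293T cells. Compounds incubated 8 h; mean fluorescence intensity increase versus DMSO scored.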

The target in assay [10] is rat Mineralocorticoid Receptor (MR), Nr3c2 (gene 25672) (UniProt P22199). The assay can be described thus: NVS_NR_rMR: NovaScreen (NVS) Nuclear Receptor Binding Assay for rat Mineralocorticoid Receptor (MR) (AID 2283355). The procedure, abridged:
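Cell-free radioligand binding to MR in adrenalectomized rat brain supernatant, scintillation counted 24 h after dosing. Loss of signal versus DMSO baseline marks displacement. Primary screen in duplicate at 25 uM; actives retested as concentration series.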

For assay [11], the target named is Estrogen receptor (Homo sapiens) (UniProt P03372). In words: NVS_NR_hER: NovaScreen (NVS) Nuclear Receptor Binding Assay for human Estrogen Receptor (ER) (AID 2283348). The procedure, abridged: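 Cell-free radioligand binding with protein extracted from MCF7 cells; scintillation counting 18 hours after dosing. Loss of signal versus DMSO baseline read as displacement; primary single-concentration screen at 25 uM in duplicate, actives retested in concentration series.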

Assay [12] deals with Glucocorticoid receptor (Homo sapiens) (UniProt P04150). The assay can be described thus: NVS_NR_hGR: NovaScreen (NVS) Nuclear Receptor Binding Assay for human Glucocorticoid Receptor (GR) (AID 2283363).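 On AC50: activity is loss of specific radioligand binding signal relative to DMSO.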 The method, boiled down:
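Cell-free radioligand binding with extracted receptor protein, read by filter-based scintillation counting 16 hours after dosing. Loss of specific signal versus DMSO baseline was scored. Primary screen ran in duplicate at 25 uM; actives were followed up in concentration series.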

For assay [13], the target named is Nuclear receptor subfamily 1 group I member 2 (Homo sapiens) (UniProt O75469). The assay can be described thus: NVS_NR_hPXR: NovaScreen (NVS) Nuclear Receptor Binding Assay for human Pregnane X Receptor (PXR) (AID 2283365).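 Further: a drop in FRET signal versus DMSO baseline means the compound binds.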 The method, boiled down:
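Cell-free TR-FRET binding assay with extracted human PXR protein, read 2 h after dosing. Primary screen run in duplicate at 25 uM, actives followed in concentration series; loss of signal fitted against DMSO baseline.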

Results filed as inconclusive are left out. The source made the active and inactive calls. How the source made its calls: active means hit-call score of the fitted dose curve at least 0.9, where 1 is the maximum; inconclusive means response in the unintended direction; inactive means score below 0.9.

Sequence of Estrogen receptor beta (Homo sapiens) (Q92731 whole entry, looked up, the tested form may be a part): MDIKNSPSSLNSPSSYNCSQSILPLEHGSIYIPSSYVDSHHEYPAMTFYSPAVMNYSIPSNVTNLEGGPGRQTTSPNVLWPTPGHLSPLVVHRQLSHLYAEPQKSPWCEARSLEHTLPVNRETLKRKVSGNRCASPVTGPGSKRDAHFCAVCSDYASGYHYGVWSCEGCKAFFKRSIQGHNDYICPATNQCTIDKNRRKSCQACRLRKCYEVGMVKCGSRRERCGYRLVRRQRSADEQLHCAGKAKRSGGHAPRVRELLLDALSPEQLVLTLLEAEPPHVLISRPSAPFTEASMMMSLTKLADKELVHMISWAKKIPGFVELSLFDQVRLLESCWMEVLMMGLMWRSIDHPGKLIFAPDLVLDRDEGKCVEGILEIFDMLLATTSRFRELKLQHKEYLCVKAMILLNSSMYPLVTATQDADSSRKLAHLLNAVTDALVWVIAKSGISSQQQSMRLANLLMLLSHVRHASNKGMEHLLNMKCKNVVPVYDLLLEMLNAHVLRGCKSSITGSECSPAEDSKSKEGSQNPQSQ
T1 sequence (P03372 whole entry, looked up, the tested form may be a part): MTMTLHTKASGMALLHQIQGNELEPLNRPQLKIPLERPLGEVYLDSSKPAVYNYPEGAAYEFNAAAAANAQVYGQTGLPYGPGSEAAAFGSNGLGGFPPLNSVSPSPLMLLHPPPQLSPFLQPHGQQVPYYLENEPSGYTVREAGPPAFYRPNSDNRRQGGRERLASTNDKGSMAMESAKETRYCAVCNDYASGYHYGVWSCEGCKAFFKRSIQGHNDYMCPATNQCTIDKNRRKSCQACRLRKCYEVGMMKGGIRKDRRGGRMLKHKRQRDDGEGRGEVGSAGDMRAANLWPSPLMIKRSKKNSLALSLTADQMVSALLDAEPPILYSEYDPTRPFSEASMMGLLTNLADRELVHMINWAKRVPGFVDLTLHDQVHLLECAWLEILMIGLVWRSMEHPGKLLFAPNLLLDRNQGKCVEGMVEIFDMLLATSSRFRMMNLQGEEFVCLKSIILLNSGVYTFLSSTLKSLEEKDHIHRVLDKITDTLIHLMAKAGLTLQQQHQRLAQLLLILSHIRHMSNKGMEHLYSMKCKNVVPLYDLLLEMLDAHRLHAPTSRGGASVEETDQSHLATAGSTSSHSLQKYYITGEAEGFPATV
T1 sequence (Q92731 whole entry, looked up, the tested form may be a part): as the sequence (Q92731 whole entry, looked up, the tested form may be a part) above
Sequence of Estrogen receptor (Homo sapiens) (P03372 whole entry, looked up, the tested form may be a part): as the sequence (P03372 whole entry, looked up, the tested form may be a part) above
Sequence of Retinoic acid receptor alpha (Homo sapiens) (P10276 whole entry, looked up): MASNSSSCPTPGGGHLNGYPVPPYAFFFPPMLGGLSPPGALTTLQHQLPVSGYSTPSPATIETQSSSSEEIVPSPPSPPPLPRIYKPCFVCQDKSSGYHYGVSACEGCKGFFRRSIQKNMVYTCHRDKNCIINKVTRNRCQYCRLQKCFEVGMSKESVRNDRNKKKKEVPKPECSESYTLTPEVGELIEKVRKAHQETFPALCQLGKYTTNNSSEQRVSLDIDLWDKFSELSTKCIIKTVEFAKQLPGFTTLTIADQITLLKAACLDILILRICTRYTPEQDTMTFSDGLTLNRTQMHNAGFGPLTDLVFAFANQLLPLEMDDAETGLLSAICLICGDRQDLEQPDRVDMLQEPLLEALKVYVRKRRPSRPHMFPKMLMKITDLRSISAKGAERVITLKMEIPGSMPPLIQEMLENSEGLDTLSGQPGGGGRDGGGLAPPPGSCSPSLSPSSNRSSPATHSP
Sequence of Androgen Receptor/SRC-1 Co-activator, AR (gene 367) (P10275 whole entry, looked up, the tested form may be a part): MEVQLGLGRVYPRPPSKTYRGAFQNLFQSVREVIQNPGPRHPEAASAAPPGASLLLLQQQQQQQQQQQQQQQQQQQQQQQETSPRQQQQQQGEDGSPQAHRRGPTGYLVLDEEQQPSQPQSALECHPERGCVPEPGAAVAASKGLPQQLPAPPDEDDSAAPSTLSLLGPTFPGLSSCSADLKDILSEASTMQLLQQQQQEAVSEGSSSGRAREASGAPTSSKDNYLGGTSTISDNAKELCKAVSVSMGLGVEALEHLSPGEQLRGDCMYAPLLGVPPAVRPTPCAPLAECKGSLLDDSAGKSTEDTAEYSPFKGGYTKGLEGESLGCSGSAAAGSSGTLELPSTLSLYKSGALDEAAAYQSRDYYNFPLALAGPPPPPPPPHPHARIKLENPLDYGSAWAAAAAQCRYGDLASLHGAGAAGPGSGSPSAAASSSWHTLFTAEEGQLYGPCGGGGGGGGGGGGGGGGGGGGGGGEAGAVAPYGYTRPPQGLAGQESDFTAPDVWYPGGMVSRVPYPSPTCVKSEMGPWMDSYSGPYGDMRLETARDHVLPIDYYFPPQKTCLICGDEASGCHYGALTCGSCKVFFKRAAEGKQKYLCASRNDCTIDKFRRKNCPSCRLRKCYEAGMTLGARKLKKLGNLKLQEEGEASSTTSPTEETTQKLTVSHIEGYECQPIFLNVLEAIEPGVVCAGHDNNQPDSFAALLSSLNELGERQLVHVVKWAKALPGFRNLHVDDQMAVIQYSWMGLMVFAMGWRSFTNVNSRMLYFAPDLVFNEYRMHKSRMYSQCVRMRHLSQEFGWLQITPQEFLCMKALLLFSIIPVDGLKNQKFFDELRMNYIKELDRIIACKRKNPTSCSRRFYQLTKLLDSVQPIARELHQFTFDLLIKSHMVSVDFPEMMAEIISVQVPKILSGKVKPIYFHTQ
Sequence of Glucocorticoid receptor (Homo sapiens) (P04150 whole entry, looked up): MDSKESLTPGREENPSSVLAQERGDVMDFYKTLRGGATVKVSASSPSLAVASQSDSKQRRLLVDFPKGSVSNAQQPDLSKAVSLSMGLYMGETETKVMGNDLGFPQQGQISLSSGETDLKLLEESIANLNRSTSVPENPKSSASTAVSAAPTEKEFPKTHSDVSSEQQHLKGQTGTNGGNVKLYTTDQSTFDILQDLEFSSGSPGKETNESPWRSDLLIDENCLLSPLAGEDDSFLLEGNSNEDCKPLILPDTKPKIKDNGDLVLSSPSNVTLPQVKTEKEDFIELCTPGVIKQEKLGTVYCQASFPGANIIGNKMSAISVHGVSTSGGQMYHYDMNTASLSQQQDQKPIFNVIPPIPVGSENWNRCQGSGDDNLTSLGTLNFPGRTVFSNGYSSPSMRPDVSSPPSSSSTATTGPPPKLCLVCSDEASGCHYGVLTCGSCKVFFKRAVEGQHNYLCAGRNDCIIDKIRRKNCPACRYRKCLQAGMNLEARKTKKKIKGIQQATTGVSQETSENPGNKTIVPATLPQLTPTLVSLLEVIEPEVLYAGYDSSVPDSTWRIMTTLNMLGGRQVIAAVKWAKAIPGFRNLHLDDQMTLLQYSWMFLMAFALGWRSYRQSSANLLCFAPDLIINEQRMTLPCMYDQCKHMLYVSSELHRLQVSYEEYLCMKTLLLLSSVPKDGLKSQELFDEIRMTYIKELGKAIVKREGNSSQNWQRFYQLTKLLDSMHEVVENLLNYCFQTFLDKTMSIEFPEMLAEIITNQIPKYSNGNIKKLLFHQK
Sequence of rat Mineralocorticoid Receptor (MR), Nr3c2 (gene 25672) (P22199 whole entry, looked up): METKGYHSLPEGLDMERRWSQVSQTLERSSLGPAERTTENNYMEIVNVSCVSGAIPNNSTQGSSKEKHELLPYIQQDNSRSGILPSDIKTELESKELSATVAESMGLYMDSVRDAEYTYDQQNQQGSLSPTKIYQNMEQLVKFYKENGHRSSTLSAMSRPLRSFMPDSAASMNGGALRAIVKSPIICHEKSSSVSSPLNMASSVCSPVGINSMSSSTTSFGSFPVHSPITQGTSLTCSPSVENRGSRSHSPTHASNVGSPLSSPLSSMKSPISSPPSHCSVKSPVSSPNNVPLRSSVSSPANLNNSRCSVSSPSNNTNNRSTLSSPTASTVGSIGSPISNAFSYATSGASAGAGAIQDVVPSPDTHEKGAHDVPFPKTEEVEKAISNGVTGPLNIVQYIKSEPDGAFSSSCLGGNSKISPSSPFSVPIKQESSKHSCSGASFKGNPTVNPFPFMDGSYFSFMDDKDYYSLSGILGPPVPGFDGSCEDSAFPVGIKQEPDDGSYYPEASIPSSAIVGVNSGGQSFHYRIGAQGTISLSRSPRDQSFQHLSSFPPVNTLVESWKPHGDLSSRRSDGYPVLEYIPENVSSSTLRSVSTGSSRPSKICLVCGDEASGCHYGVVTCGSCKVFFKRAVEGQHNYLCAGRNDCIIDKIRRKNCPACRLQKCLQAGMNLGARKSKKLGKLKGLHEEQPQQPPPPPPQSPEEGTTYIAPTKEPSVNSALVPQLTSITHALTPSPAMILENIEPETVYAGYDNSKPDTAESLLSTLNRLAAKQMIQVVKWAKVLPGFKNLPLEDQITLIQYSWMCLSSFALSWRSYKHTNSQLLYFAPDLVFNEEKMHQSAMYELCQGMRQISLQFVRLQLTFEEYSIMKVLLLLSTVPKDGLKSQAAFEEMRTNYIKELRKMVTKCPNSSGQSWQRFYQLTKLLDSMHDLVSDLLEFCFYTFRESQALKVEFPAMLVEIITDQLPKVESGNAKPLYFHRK
Sequence of Bile acid receptor (Homo sapiens) (Q96RI1 whole entry, looked up): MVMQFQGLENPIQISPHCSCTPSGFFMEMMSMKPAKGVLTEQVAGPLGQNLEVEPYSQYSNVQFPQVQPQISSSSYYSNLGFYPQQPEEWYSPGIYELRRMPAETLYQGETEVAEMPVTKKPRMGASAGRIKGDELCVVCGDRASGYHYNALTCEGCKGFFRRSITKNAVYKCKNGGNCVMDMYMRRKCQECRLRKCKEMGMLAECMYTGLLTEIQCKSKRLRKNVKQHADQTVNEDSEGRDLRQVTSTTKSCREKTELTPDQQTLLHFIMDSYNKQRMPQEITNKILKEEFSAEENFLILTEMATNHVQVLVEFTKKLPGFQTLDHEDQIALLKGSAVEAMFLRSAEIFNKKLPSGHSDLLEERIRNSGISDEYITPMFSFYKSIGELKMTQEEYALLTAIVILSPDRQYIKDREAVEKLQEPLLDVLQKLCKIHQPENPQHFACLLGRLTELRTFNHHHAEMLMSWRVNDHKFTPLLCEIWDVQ

With `O=c1n(Cl)c(=O)n(Cl)c(=O)n1Cl`, the result in [1], in assay [2], in assay [3] and in [4] was inactive.

In the case of `COCc1cnc(C2=NC(C)(C(C)C)C(=O)N2)c(C(=O)O)c1` (configuration not stated), the compound was classed as inactive in assay [1], in [6], in [7], in assay [2], in [3] and in [4]. Moreover, the AC50 in assay [5] is 30.3 µM (active).

As for `COC(=O)NC(=S)Nc1ccccc1NC(=S)NC(=O)OC`, the call in assay [1], in assay [6], in [2] and in [3] was inactive.

With `Clc1nc(Cl)nc(Nc2ccccc2Cl)n1`, the result in assay [1], in assay [6], in assay [2] and in assay [3] was inactive. Also, the AC50 in [8] was 25 µM (active).

As for `O=P(O)(O)CCCl`, the call in assay [1] was inactive.

`CC(C)N1C(=O)N(c2ccccc2)CSC1=NC(C)(C)C`: the outcome in [1], in assay [6] and in assay [2] was inactive. For the same compound, the AC50 in assay [7] is 62.9 µM (active); in assay [3] it was 21.1 µM (active).

Regarding `CC1(C)CON(Cc2ccccc2Cl)C1=O`, the call in [1], in assay [9], in assay [6], in assay [2] and in [3] was inactive.

As to `C=CCOC(=O)C(C)(C)OC(=O)c1cc(-n2c(=O)cc(C(F)(F)F)n(C)c2=O)ccc1Cl`, the compound was classed as inactive in assay [1], in [6], in assay [2] and in [3].

In the case of `COc1ccc(-c2ccccc2)cc1NNC(=O)OC(C)C`, the result in assay [1], in assay [6], in assay [7], in assay [10], in [2] and in assay [3] was inactive.

Turning to `CCN(CC)c1nc(C)cc(OP(=S)(OC)OC)n1`, the outcome in assay [11], in assay [1], in assay [4] and in [8] was inactive. Besides, the AC50 was 19.9 µM (active) in assay [6], 34.9 µM (active) in assay [2], 30.7 µM (active) in assay [3] and 9.72 µM (active) in [12].

As for `CC1(C)C(C(=O)OC(C#N)c2cccc(Oc3ccccc3)c2)C1(C)C` (configuration not stated), the outcome in assay [1], in assay [9], in [6], in assay [2] and in [3] was inactive.

For `CO/N=C(/C1=NOCCO1)c1ccccc1Oc1ncnc(Oc2ccccc2Cl)c1F`, the outcome in [1] and in assay [9] was inactive.

Regarding `O=C(O)c1c(Cl)ccc2cc(Cl)cnc12`, the outcome in assay [1], in assay [6], in assay [2] and in assay [3] was inactive.

`CCCC(=NOCC)C1=C(O)CC(CC(C)SCC)CC1=O` (configuration not stated): the compound was called inactive in assay [1], in assay [6], in assay [10], in assay [2], in assay [3] and in assay [4].

For `CN/C(=N\[N+](=O)[O-])NCc1cnc(Cl)s1`, the outcome in assay [1], in [6] and in assay [2] was inactive.

Turning to `COCC(C)N(C(=O)CCl)c1c(C)csc1C` (configuration not stated), the compound was called inactive in assay [1], in assay [6] and in assay [2].

As to `Cc1cc(C)nc(Nc2ccccc2)n1`, the result in [1] was inactive.

`Cc1nc(N(C)C)nc(OC(=O)N(C)C)c1C`: the result in assay [1], in [6], in assay [2] and in assay [3] was inactive.

`CS(=O)(=O)c1cc(C(F)(F)F)ccc1C(=O)c1cnoc1C1CC1`: the outcome in [1], in assay [6], in assay [2], in assay [3] and in [4] was inactive.

On to `COc1cc(Cl)c(OC)cc1Cl`, for which the call in assay [1], in [9], in assay [6], in assay [2] and in [3] was inactive.

On to `CCNC(=O)NC(=O)C(C#N)=NOC`, for which the compound was classed as inactive in [1], in assay [5], in assay [9], in assay [12] and in assay [13].

Regarding `O=C(Nc1ccccc1-c1ccc(Cl)cc1)c1cccnc1Cl`, the compound was classed as inactive in assay [1], in assay [9], in assay [6], in [2] and in assay [3].
